“And” between values parts separate entries of the source, which are not always exact repeats. Equal entries are not always repeated. Inconclusive results are not listed. The source holds several records for some structures; these can differ, active in one and inactive in another. The source made the active and inactive calls. The call rests on the fitted dose curve; in most records, active means well fitted inhibition curve with a large enough effect; inconclusive means small, poorly fitted or top-dose-only effect; inactive means flat fitted curve, though single readings scatter.
Legend:
JCK = experiment: qHTS profiling for inhibitors of Plasmodium falciparum proliferation (AID 504749); further: potency means the concentration at half of the fitted maximal effect; conditions: P. falciparum in erythrocytes, SYBR Green DNA, 72 h; series mostly up to 28.7 µM
Method in brief: (§1)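 Each compound contacts P. falciparum-infected red blood cells for 72 h at 37 C; lysis buffer (Tris, EDTA, saponin, Triton X, SYBR Green I) is added and fluorescence measured next morning; values normalized to controls.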

N140 = experiment: as above; conditions: P. falciparum in erythrocytes, SYBR Green DNA, 72 h; series mostly up to 28.7 µM
Method in brief: as §1

P93_24 = experiment: as above; conditions: P. falciparum in erythrocytes, SYBR Green DNA, 72 h; series mostly up to 28.7 µM
Method in brief: as §1

P94_40 = experiment: as above; conditions: P. falciparum in erythrocytes, SYBR Green DNA, 72 h; series mostly up to 28.7 µM
Method in brief: as §1

PAD = experiment: as above; conditions: P. falciparum in erythrocytes, SYBR Green DNA, 72 h; series mostly up to 28.7 µM
Method in brief: as §1

PC15 = experiment: as above; conditions: P. falciparum in erythrocytes, SYBR Green DNA, 72 h; series mostly up to 28.7 µM
Method in brief: as §1

PC26 = experiment: as above; conditions: P. falciparum in erythrocytes, SYBR Green DNA, 72 h; series mostly up to 28.7 µM
Method in brief: as §1

PC49 = experiment: as above; conditions: P. falciparum in erythrocytes, SYBR Green DNA, 72 h; series mostly up to 28.7 µM
Method in brief: as §1

SC27B = experiment: as above; conditions: P. falciparum in erythrocytes, SYBR Green DNA, 72 h; series mostly up to 28.7 µM
Method in brief: as §1

TAB109 = experiment: as above; conditions: P. falciparum in erythrocytes, SYBR Green DNA, 72 h; series mostly up to 28.7 µM
Method in brief: as §1

TAB113 = experiment: as above; conditions: P. falciparum in erythrocytes, SYBR Green DNA, 72 h; series mostly up to 28.7 µM
Method in brief: as §1

TAB165 = experiment: as above; conditions: P. falciparum in erythrocytes, SYBR Green DNA, 72 h; series mostly up to 28.7 µM
Method in brief: as §1

W2 = experiment: as above; conditions: P. falciparum in erythrocytes, SYBR Green DNA, 72 h; series mostly up to 28.7 µM
Method in brief: as §1

CRL-7250 = normal cell line; experiment: Cytotoxic Profiling of Annotated Libraries Using Quantitative High-Throughput Screening (AID 1296008); conditions: Five cell lines viability, CellTiter-Glo ATP luminescence, 48-72 h; max response: active compounds read low; further: potency means the concentration at half of the fitted maximal effect; on max response: on the % scale 0 is the no-effect control and ±100 the full control effect
Method in brief: (§2)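 Cells exposed to compounds for 48 or 72 hr at 37 degrees Celsius. Viability read as ATP-coupled luminescence with CellTiter-Glo after 10 min at room temperature.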

HEK293 = experiment: as above; conditions: Five cell lines viability, CellTiter-Glo ATP luminescence, 48-72 h; max response: active compounds read low
Method in brief: as §2

HaCat [1] = experiment: as above; conditions: Five cell lines viability, CellTiter-Glo ATP luminescence, 48-72 h; max response: active compounds read low
Method in brief: as §2

KB-3-1 = experiment: as above; conditions: Five cell lines viability, CellTiter-Glo ATP luminescence, 48-72 h; max response: active compounds read low
Method in brief: as §2

NIH3T3 = experiment: as above; conditions: Five cell lines viability, CellTiter-Glo ATP luminescence, 48-72 h; max response: active compounds read low
Method in brief: as §2

HACAT [2] = experiment: qHTS assay to identify novel small-molecules to repurpose for Merkel cell carcinoma treatment (AID 1296009); conditions: MCC and control cell lines, CellTiter-Glo viability, 72 h; at 44.8 µM (top of the series) unless noted
Method in brief: (§3)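 Dose-response viability screen; 72 hr exposure at 37 degree celsius; CellTiter-Glo added, 10 min room temperature, luminescence read; RLUs scaled between no-cell and DMSO wells.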

HEK293T = experiment: as above; conditions: MCC and control cell lines, CellTiter-Glo viability, 72 h; at 44.8 µM (top of the series) unless noted
Method in brief: as §3
Further: nearly all actives have a fitted effect of over 60% in size.

Cc1cccc(Nc2ccncc2S(=O)(=O)NC(=O)NC(C)C)c1
inactive: Potency (JCK) | Potency (N140) | Potency (P93_24) | Potency (P94_40) | Potency (PAD) | Potency (PC15) | Potency (PC26) | Potency (PC49) | Potency (SC27B) | Potency (TAB109) | Potency (TAB113) | Potency (TAB165) | Potency (W2) | max response (CRL-7250) -14.3% | outcome (CRL-7250) | max response (HEK293) 1.87% and -6.16% | max response (HaCat [1]) -0.391% | outcome (HaCat [1]) | max response (KB-3-1) -4.26% and -4.09% | max response (NIH3T3) 4.21% and -1.03% | outcome (HACAT [2])

CS(=O)(=O)c1ccc([C@@H](O)[C@@H](CO)NC(=O)C(Cl)Cl)cc1
active: Potency (HEK293) 2.99 µM
inactive: max response (CRL-7250) -2.94% | outcome (CRL-7250) | max response (HaCat [1]) 4.09% | outcome (HaCat [1]) | max response (KB-3-1) -5.5% | max response (NIH3T3) 1.24% and 2.73% | outcome (HACAT [2])

CC1=CC(=O)c2ccccc2C1=O
inactive: Potency (JCK) | Potency (N140) | Potency (P93_24) | Potency (P94_40) | Potency (PAD) | Potency (PC26) | Potency (PC49) | Potency (SC27B) | Potency (TAB109) | Potency (TAB113) | Potency (TAB165) | max response (CRL-7250) 3.35% | outcome (CRL-7250) | max response (HEK293) 2.41% | outcome (HEK293) | outcome (HaCat [1]) | max response (KB-3-1) 1.53% | outcome (KB-3-1) | max response (NIH3T3) -2.61% | outcome (NIH3T3) | outcome (HACAT [2]) | outcome (HEK293T)
active: Potency (W2) 6.01 µM

CC(=O)CC(c1ccccc1)c1c(O)c2ccccc2oc1=O (configuration not stated)
inactive: max response (CRL-7250) -2.79% | outcome (CRL-7250) | outcome (HEK293) | max response (HaCat [1]) -6.98% | outcome (HaCat [1]) | max response (KB-3-1) 7.33% and -13.6% and 2.81% | max response (NIH3T3) -11.7% and -5.84% | outcome (HACAT [2]) | outcome (HEK293T)

NS(=O)(=O)c1cc2c(cc1Cl)NC(C(Cl)Cl)NS2(=O)=O (configuration not stated)
inactive: max response (CRL-7250) -3.96% | outcome (CRL-7250) | max response (HEK293) -0.123% | outcome (HEK293) | max response (HaCat [1]) -16.1% | outcome (HaCat [1]) | max response (KB-3-1) 9.97% | outcome (KB-3-1) | max response (NIH3T3) 3.32% and -1.25% | outcome (HACAT [2]) | outcome (HEK293T)

O=C(N[C@H](CO)[C@H](O)c1ccc([N+](=O)[O-])cc1)C(Cl)Cl
active: Potency (HEK293) 15.4 µM
inactive: max response (CRL-7250) 2.58% | outcome (CRL-7250) | outcome (HEK293) | max response (HaCat [1]) -14.6% and -20.9% | max response (KB-3-1) -16.7% | outcome (KB-3-1) | max response (NIH3T3) 4.84% and -8.61% | outcome (HEK293T)

O=C(O)CSCC(=O)NC1CCSC1=O (configuration not stated)
inactive: max response (CRL-7250) -2.44% | outcome (CRL-7250) | max response (HEK293) -6.58% | outcome (HEK293) | outcome (HaCat [1]) | outcome (KB-3-1) | max response (NIH3T3) 2.01% | outcome (NIH3T3) | outcome (HACAT [2]) | outcome (HEK293T)

CN(C)CCc1c[nH]c2ccc(C[C@H]3COC(=O)N3)cc12
inactive: max response (CRL-7250) -10.2% | outcome (CRL-7250) | max response (HEK293) 4.33% and -3.7% | max response (HaCat [1]) 4.23% | outcome (HaCat [1]) | max response (KB-3-1) 7.3% and 1.82% | max response (NIH3T3) -0.145% | outcome (NIH3T3) | outcome (HACAT [2])
active: Potency (HEK293) 4.18 µM | Potency (HaCat [1]) 14.8 µM | Potency (NIH3T3) 10.5 µM

CCn1cc(C(=O)O)c(=O)c2cc(F)c(N3CCN(C)CC3)cc21
inactive: Potency (JCK) | Potency (N140) | Potency (PAD) | Potency (PC15) | Potency (PC26) | Potency (PC49) | max response (CRL-7250) -3.59% | outcome (CRL-7250) | max response (HaCat [1]) -4.37% | outcome (HaCat [1]) | max response (KB-3-1) 2.67% and -1.65% | max response (NIH3T3) -2.14% | outcome (NIH3T3) | outcome (HACAT [2]) inactive [at 17.4 µM] | outcome (HEK293T) inactive [at 17.4 µM]

COc1ccccc1OCC(O)COC(N)=O (configuration not stated)
inactive: max response (CRL-7250) -1.17% | outcome (CRL-7250) | max response (HEK293) 2.15% | outcome (HEK293) | max response (HaCat [1]) -15.7% | outcome (HaCat [1]) | max response (KB-3-1) 5.86% and 1.39% | max response (NIH3T3) 4.42% and 1.69% | outcome (HACAT [2]) | outcome (HEK293T)

O=NN(CCCl)C(=O)NC1CCCCC1
inactive: Potency (JCK) | Potency (N140) | Potency (P93_24) | Potency (P94_40) | Potency (PAD) | Potency (PC15) | Potency (PC26) | Potency (PC49) | Potency (SC27B) | Potency (TAB109) | Potency (TAB113) | Potency (TAB165) | Potency (W2) | max response (CRL-7250) 4.87% | outcome (CRL-7250) | max response (HaCat [1]) 4.22% | outcome (HaCat [1]) | max response (KB-3-1) 2.75% | outcome (KB-3-1) | max response (NIH3T3) -1.41% | outcome (NIH3T3) | outcome (HACAT [2]) | outcome (HEK293T)

O=C(O)c1cc(=O)[nH]c(=O)[nH]1
inactive: Potency (JCK) | Potency (N140) | Potency (P93_24) | Potency (P94_40) | Potency (PAD) | Potency (PC15) | Potency (PC26) | Potency (PC49) | Potency (SC27B) | Potency (TAB109) | Potency (TAB113) | Potency (TAB165) | Potency (W2) | max response (CRL-7250) 0.562% | outcome (CRL-7250) | max response (HEK293) -5.89% and -6.58% | max response (HaCat [1]) -18% | outcome (HaCat [1]) | max response (KB-3-1) -14.3% and 1.15% | max response (NIH3T3) 3.37% | outcome (HACAT [2])
